# According to the supplement of paper PMC9262897, “Low-cost anti-mycobacterial drug discovery using engineered E. coli” (Nature Communications, 2022):
# Counter-ions that a name gives are not always drawn. ± gives the standard deviation of the averaged measurements.
# Assays:
# Assay in all cases: growth (OD600 after 10 h); higher = more growth (less inhibition)
# [1] = tested on: E. coli TESEC Alr+ wild-type control; conditions: compound 0.1 mM; raw OD600 reference: median of DMSO wells 0.241, cell-free background 0.041
# Protocol: (§1)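 TESEC Mtb Alr E. coli, or the Alr+ wild-type control, in 384-well plates with Prestwick library compounds at 0.1 mM and 1% DMSO, across arabinose induction levels of 1E3 to 1E7 nM. Growth is read as OD600 after 10 h at 37 °C in triplicate biological replicates.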
# E. coli TESEC Mtb Alr [2] = conditions: compound 0.1 mM
# Protocol: as §1
# E. coli TESEC Mtb Asd = conditions: compound 0.1 mM
# Protocol: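 TESEC E. coli strains in which the native enzyme is deleted and replaced by arabinose-inducible Mtb Asd, DapB, CysH or TrpD, each grown in its selective medium. Strains were screened against the Prestwick library at 0.1 mM and 1% DMSO in 384-well format at low and high arabinose induction. Growth is read as OD600 after 10 h in triplicate.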
# [3] = tested on: E. coli TESEC Alr+ wild-type control; conditions: compound 0.1 mM; raw OD600 reference: median of DMSO wells 0.49, cell-free background 0.052
# Protocol: (§2)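 TESEC Mtb Alr E. coli (ΔaraC ΔtolC ΔentC Δalr ΔdadX, arabinose-inducible Mtb Alr) or the Alr+ wild-type control strain, grown in defined M9-fructose medium without D-alanine in 96-well plates with Prestwick library compounds at 0.1 mM and 1% DMSO. Low Alr induction is 0.1 µM arabinose and high induction is 10 mM arabinose.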
# E. coli TESEC Mtb Alr [4] = conditions: compound 0.1 mM; remark: listed apart in the source
# Protocol: as §2
# [5] = arabinose 1000 nM, raw OD600 reference: median of DMSO wells 0.294, cell-free background 0.041
# [6] = arabinose 10000 nM, raw OD600 reference: median of DMSO wells 0.264, cell-free background 0.041
# [7] = arabinose 100000 nM, raw OD600 reference: median of DMSO wells 0.201, cell-free background 0.041
# [8] = arabinose 1000000 nM, raw OD600 reference: median of DMSO wells 0.193, cell-free background 0.041
# [9] = arabinose 10000000 nM, raw OD600 reference: median of DMSO wells 0.146, cell-free background 0.041
# [10] = arabinose induction (level): High, raw OD600 reference: median of DMSO wells 0.331, cell-free background 0.041
# [11] = arabinose induction (level): Low, raw OD600 reference: median of DMSO wells 0.417, cell-free background 0.041
# [12] = arabinose 100 nM, raw OD600 reference: median of DMSO wells 0.413, cell-free background 0.052
# [13] = arabinose 10000000 nM, raw OD600 reference: median of DMSO wells […], cell-free background 0.052
SMILES,growth [1],growth (E. coli TESEC Mtb Alr [2]; [5]),growth (E. coli TESEC Mtb Alr [2]; [6]),growth (E. coli TESEC Mtb Alr [2]; [7]),growth (E. coli TESEC Mtb Alr [2]; [8]),growth (E. coli TESEC Mtb Alr [2]; [9]),growth (E. coli TESEC Mtb Asd; [10]),growth (E. coli TESEC Mtb Asd; [11]),growth [3],growth (E. coli TESEC Mtb Alr [4]; [12]),growth (E. coli TESEC Mtb Alr [4]; [13])
CC(=O)Nc1nnc(S(N)(=O)=O)s1 [Acetazolamide],0.249 ± 0.017,0.293 ± 0.023,0.253 ± 0.0037,0.234 ± 0.0084,0.166 ± 0.0058,0.141 ± 0.006,0.361 ± 0.014,0.394 ± 0.051,0.436 ± 0.042,0.408 ± 0.011,0.317 ± 0.05
C=C[C@H]1CN2CC[C@H]1C[C@@H]2[C@@H](O)c1ccnc2ccc(OC)cc12 [Quinidine hydrochloride monohydrate],0.22 ± 0.004,0.28 ± 0.019,0.265 ± 0.01,0.181 ± 0.0089,0.138 ± 0.0072,0.144 ± 0.0058,0.239 ± 0.04,0.412 ± 0.012,0.483 ± 0.07,0.4326 ± 0.004,0.356 ± 0.0089
C=CC1=C(C(=O)O)N2C(=O)[C@@H](NC(=O)/C(=N\OCC(=O)O)c3csc(N)n3)[C@H]2SC1 [Cefixime],0.0395 ± 0.00093,0.0377 ± 0.0006,0.0408 ± 0.00017,0.03693 ± 0.00032,0.0407 ± 0.00045,0.04003 ± 0.00021,0.0679 ± 0.013,0.048 ± 0.004,0.0448 ± 0.00017,0.0456 ± 0.00035,0.054 ± 0.001
Oc1c(I)cc(Cl)c2cccnc12 [Clioquinol],0.0473 ± 0.0055,0.0429 ± 0.0016,0.0409 ± 0.00085,0.0461 ± 0.0025,0.0417 ± 0.00053,0.0513 ± 0.0023,0.0601 ± 0.0098,0.0661 ± 0.016,0.0685 ± 0.0091,0.0741 ± 0.02,0.0669 ± 0.011
CN1CCCN=C1/C=C/c1cccs1 [Pyrantel tartrate],0.235 ± 0.0042,0.278 ± 0.0075,0.268 ± 0.0081,0.191 ± 0.015,0.187 ± 0.00096,0.148 ± 0.0055,0.347 ± 0.032,0.416 ± 0.039,0.458 ± 0.043,0.409 ± 0.0096,0.3434 ± 0.0026
Cc1c(NC(=O)c2cccnc2)c(=O)n(-c2ccccc2)n1C [Nifenazone],0.251 ± 0.0067,0.305 ± 0.0092,0.27 ± 0.0045,0.212 ± 0.024,0.183 ± 0.0036,0.1554 ± 0.001,0.309 ± 0.066,0.411 ± 0.1,0.507 ± 0.062,0.413 ± 0.017,0.339 ± 0.011
CC1(C)S[C@@H]2[C@H](NC(=O)[C@H](N)c3ccc(O)cc3)C(=O)N2[C@H]1C(=O)O [Amoxicillin],0.242 ± 0.006,0.297 ± 0.0057,0.251 ± 0.0052,0.211 ± 0.033,0.186 ± 0.0034,0.14 ± 0.0024,0.358 ± 0.097,0.321 ± 0.037,0.572 ± 0.07,0.422 ± 0.011,0.378 ± 0.0083
Cc1cc2cc3c(C)cc(=O)oc3c(C)c2o1 [Trioxsalen],0.253 ± 0.0068,0.312 ± 0.0079,0.258 ± 0.008,0.192 ± 0.0079,0.161 ± 0.0053,0.1653 ± 0.0007,0.454 ± 0.015,0.423 ± 0.0095,0.438 ± 0.0099,0.4096 ± 0.0037,0.324 ± 0.024
Cc1ccc(C)c(OCCCC(C)(C)C(=O)O)c1 [Gemfibrozil],0.2143 ± 0.0012,0.258 ± 0.0058,0.22 ± 0.0045,0.163 ± 0.0097,0.153 ± 0.0071,0.121 ± 0.0017,0.202 ± 0.051,0.214 ± 0.0039,0.41 ± 0.018,0.354 ± 0.037,0.261 ± 0.011
CCN(CC)Cc1cc(Nc2ccnc3cc(Cl)ccc23)ccc1O [Amodiaquin dihydrochloride dihydrate],0.16 ± 0.0068,0.229 ± 0.0059,0.269 ± 0.003,0.181 ± 0.0097,0.102 ± 0.0085,0.203 ± 0.0054,0.179 ± 0.011,0.387 ± 0.051,0.527 ± 0.047,0.4131 ± 0.00099,0.322 ± 0.0054
CN(C)CCCN1c2ccccc2Sc2ccc(C(F)(F)F)cc21 [Triflupromazine hydrochloride],0.0405 ± 0.00036,0.03957 ± 0.00015,0.0392 ± 0.00026,0.0407 ± 0.00062,0.0391,0.042 ± 0.00055,0.0504 ± 0.0028,0.0491 ± 0.0012,0.049 ± 0.00076,0.298 ± 0.21,0.0543 ± 0.0015
COc1ccnc(C[S+]([O-])c2nc3cc(OC(F)F)ccc3[nH]2)c1OC (stereo not given) [Pantoprazole sodium],0.168 ± 0.0022,0.218 ± 0.0049,0.28 ± 0.0076,0.18 ± 0.011,0.119 ± 0.0037,0.137 ± 0.0065,0.308 ± 0.1,0.296 ± 0.057,0.451 ± 0.013,0.399 ± 0.011,0.291 ± 0.022
O=C(NCC(O)CO)c1c(I)c(C(=O)NCC(O)CO)c(I)c(N(CCO)C(=O)CO)c1I (stereo not given) [Ioversol],0.257 ± 0.0068,0.308 ± 0.017,0.288 ± 0.013,0.208 ± 0.015,0.192 ± 0.0057,0.169 ± 0.0037,0.477 ± 0.014,0.46 ± 0.019,0.452 ± 0.008,0.408 ± 0.015,0.362 ± 0.017
CSc1nc2cc(Cl)c(Oc3cccc(Cl)c3Cl)cc2[nH]1 [Triclabendazole],0.0427 ± 0.0024,0.0531 ± 0.0014,0.0802 ± 0.002,0.0447 ± 0.0021,0.0733 ± 0.012,0.04873 ± 5.8e-05,0.0558 ± 0.0083,0.0583 ± 0.0045,0.0897 ± 0.0096,0.0864 ± 0.011,0.137 ± 0.014
CCCOc1ccc2[nH]c(NC(=O)OC)nc2c1 [Oxibendazol],0.264 ± 0.025,0.309 ± 0.021,0.269 ± 0.0059,0.213 ± 0.028,0.183 ± 0.0022,0.151 ± 0.0057,0.353 ± 0.1,0.425 ± 0.048,0.518 ± 0.085,0.409 ± 0.0096,0.345 ± 0.039
NCCCC[C@H](N[C@@H](CCc1ccccc1)C(=O)O)C(=O)N1CCC[C@H]1C(=O)O [Lisinopril],0.257 ± 0.0039,0.304 ± 0.0053,0.251 ± 0.0067,0.213 ± 0.0063,0.177 ± 0.0033,0.159 ± 0.0064,0.35 ± 0.051,0.4 ± 0.031,0.49 ± 0.035,0.41 ± 0.015,0.343 ± 0.0091
NS(=O)(=O)c1cc(Cl)c(Cl)c(S(N)(=O)=O)c1 [Dichlorphenamide],0.25 ± 0.0031,0.298 ± 0.012,0.2704 ± 0.0016,0.211 ± 0.027,0.186 ± 0.011,0.131 ± 0.0026,0.312 ± 0.027,0.456 ± 0.038,0.443 ± 0.011,0.402 ± 0.017,0.399 ± 0.032
COc1ccccc1OCC(O)CO (stereo not given) [Guaifenesin],0.238 ± 0.0069,0.306 ± 0.021,0.274 ± 0.0056,0.191 ± 0.0043,0.19 ± 0.0056,0.141 ± 0.0035,0.427 ± 0.031,0.377 ± 0.14,0.535 ± 0.093,0.408 ± 0.011,0.345 ± 0.015
CN(C)CC/C=C1/c2ccccc2Sc2ccc(Cl)cc21 [Chlorprothixene hydrochloride],0.0398 ± 0.0002,0.0409 ± 0.001,0.03943 ± 0.00032,0.04043 ± 0.00038,0.042 ± 0.0051,0.0425 ± 0.00068,0.0468 ± 0.00058,0.0472 ± 0.0011,0.157 ± 0.12,0.41 ± 0.0049,0.0664 ± 0.0082
CCCCOC(=O)c1ccc(N)cc1 [Butamben],0.194 ± 0.0098,0.23 ± 0.018,0.277 ± 0.0069,0.186 ± 0.011,0.233 ± 0.0061,0.16 ± 0.0031,0.566 ± 0.058,0.304 ± 0.11,0.452 ± 0.0073,0.36 ± 0.026,0.344 ± 0.018
Cc1oncc1C(=O)Nc1ccc(C(F)(F)F)cc1 [Leflunomide],0.139 ± 0.0056,0.149 ± 0.0026,0.1904 ± 0.0019,0.138 ± 0.0062,0.106 ± 0.0035,0.096 ± 0.00046,0.381 ± 0.085,0.327 ± 0.018,0.3131 ± 0.0014,0.364 ± 0.021,0.158 ± 0.027
Cn1ccnc1S [Methimazole],0.257 ± 0.0088,0.32 ± 0.018,0.275 ± 0.0076,0.195 ± 0.011,0.191 ± 0.0034,0.16 ± 0.0067,0.484 ± 0.0095,0.417 ± 0.096,0.57 ± 0.026,0.405 ± 0.014,0.323 ± 0.009
NC(Cc1cc(I)c(Oc2cc(I)c(O)c(I)c2)c(I)c1)C(=O)O (stereo not given) [Thyroxine (L)],0.169 ± 0.0037,0.2363 ± 0.0021,0.284 ± 0.006,0.196 ± 0.021,0.154 ± 0.0089,0.185 ± 0.0093,0.354 ± 0.0042,0.292 ± 0.042,0.469 ± 0.018,0.369 ± 0.034,0.359 ± 0.019
Cc1nc(=O)c2cc(CN(C)c3ccc(C(=O)N[C@@H](CCC(=O)O)C(=O)O)s3)ccc2[nH]1 [Raltitrexed],0.229 ± 0.012,0.259 ± 0.0086,0.358 ± 0.013,0.171 ± 0.02,0.173 ± 0.0097,0.162 ± 0.0053,0.269 ± 0.05,0.4225 ± 0.0017,0.606 ± 0.055,0.409 ± 0.016,0.322 ± 0.011
CC(CCc1ccc(O)cc1)NCCc1ccc(O)c(O)c1 (stereo not given) [Dobutamine hydrochloride],0.116 ± 0.0039,0.227 ± 0.021,0.174 ± 0.0051,0.198 ± 0.0044,0.116 ± 0.0039,0.115 ± 0.0067,0.176 ± 0.006,0.165 ± 0.029,0.539 ± 0.008,0.409 ± 0.0099,0.343 ± 0.018
